Source: PubChem BioAssay (NCI)
Values joined by “and” are separate entries in the source; they are usually repeats but may differ in a detail not shown here. Identical values can stand only once. This is part of a sample that, as a whole, favours compounds with a hit. Of some 83,000 tested, about 20% had one in any assay.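 For each line, cells grew in 96-well plates with the test compound present at a single concentration for 48 hours.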 A number with no mark means an inactive call. Active and inactive are the calls of the source. Rule for the calls: active = growth percent below 10; inactive = the rest.

Test system: MDA-MB-468 breast
Experiment: NCI-60 one-dose screen, 48 h (100 = growth as untreated, 0 = no growth, -100 = all killed)
Conditions: 10 µM unless noted

SMILES	growth
ClCCN(CCCl)c1ccc(C=NCCc2c[nH]c3ccccc23)cc1	-16.7% (active)
CC1(C)C=Cc2c(ccc3c2[N+]([O-])=C2C3=C[C@@]34NC(=O)[C@]5(CCCN5C3=O)C[C@@H]4C2(C)C)O1	8.16% (active)
CC1=C(CN(O)C(N)=O)C2=C(C)C3(CC3)[C@](C)(O)C(=O)C2=C1	-65.6% (active)
O=S(OO)c1cc(Cl)c(O)c(Cl)c1 (stereo unspecified)	112%
Cn1cc(C2=C(c3cn(C4CCN(Cc5ccccn5)CC4)c4ccccc34)C(=O)NC2=O)c2ccccc21	119%
CCOC(=O)CCC(NC(=O)C(Cc1ccc(N(CCCl)CCCl)cc1)NC=O)C(=O)OCC (stereo unspecified)	-89.3% (active)
Nc1ccc(OCCNS(=O)(=O)c2cccc(S(=O)(=O)F)c2)c(Cl)c1	94.6%
C=CCCCN=C=S	33.9%
Fc1ccc2c(c1)c(-c1nc(-c3c[nH]c4ncccc34)cs1)cn2CCCCN1CCCCC1	-56.6% (active)
CC[C@@H](C)C(=O)O[C@H]1[C@H](O)[C@H]2[C@@H](CN3C[C@@H](C)CC[C@H]3[C@@]2(C)O)[C@@H]2C[C@]34O[C@]5(O)[C@@H](OC(=O)[C@@](C)(O)CC)CC[C@@]3(C)[C@@H]5[C@@H](OC(C)=O)[C@@H](OC(C)=O)[C@H]4[C@@]21O	90.6%
CCCCCCCCCCCCCCCC[N+](C)(C)C	-77.9% (active) and -17% (active)
Cc1cc(N(CCCl)CCCl)ccc1C=Nc1cccnc1	-74.8% (active)
O=C1C=Cc2ccccc2C1=O	104%
O=C(CBr)Nc1ccc(Cl)cc1	92.8%
COc1ccc(/C=C\c2cc(OC)c(OC)c(OC)c2)cc1NC(=O)/C=C/c1cc(OC)c(OC)c(OC)c1	16.5%
O=[N+]([O-])c1ccc(Br)c([N+](=O)[O-])c1	34%
O=C(CCl)NCNC(=O)CCl	96.8%
C[C@]12CC[C@H]3[C@@H](CCC4=CC(=O)CC[C@@H]43)[C@@H]1CC[C@@H]2OC(=O)N(CCCl)N=O	-22.1% (active)
Cc1cc(C)c(CBr)c(C)c1	98.9%
COC(=O)C1OC(Oc2ccc(N(CCCl)CCCl)cc2)C(OC(C)=O)C(OC(C)=O)C1OC(C)=O (stereo unspecified)	28.3%
COC(=O)[C@@H](C)C[C@H](Cc1ccccc1)NC(=O)c1csc([C@@H](C[C@H](C(C)C)N(C)C(=O)[C@@H](NC(=O)[C@H]2CCCCN2C)C2CCCCC2)OC(C)=O)n1	-8.49% (active)
COC1CC2C=C(C)/C=C/C=C/C(=O)NC(c3ccccc3)C/C=C/CCC(O)CC(=O)C2=C1O (stereo unspecified)	-50.7% (active)
CC(=O)O[C@H]1C(=O)[C@@]2(C)[C@H]([C@H](OC(=O)c3ccccc3)[C@]3(O)C[C@H](OC(=O)[C@H](OC(=O)OC[C@H]4COC(C)(C)O4)[C@@H](NC(=O)c4ccccc4)c4ccccc4)C(C)=C1C3(C)C)[C@]1(OC(C)=O)CO[C@@H]1C[C@@H]2O	-16.3% (active)
COC(=O)[C@@H](C)C[C@H](Cc1cn(C)c2ccccc12)NC(=O)c1csc([C@@H](C[C@H](C(C)C)N(C)C(=O)[C@@H](NC(=O)[C@H]2CCCCN2C)C(C)C)OC(C)=O)n1	28.6%
COc1ccc(C2=NN(c3ccccc3)C(c3sc(N(CCCl)CCCl)nc3Cl)C2)cc1 (stereo unspecified)	69.3%
CC1(C)S[C@H]2CC[C@H]3OC(=O)[C@@H]1N23	95.7%

SMILES	growth
CC[C@]12C=CCN3CC[C@@]4(c5ccc(OC)cc5N(C)[C@H]4[C@@](O)(C(=O)OC)[C@@H]1OC(=O)CCCC[P+](c1ccccc1)(c1ccccc1)c1ccccc1)[C@@H]32	-63.9% (active)
CC(=O)O[C@H]1CC[C@@]2(C)C(=CC[C@H]3[C@@H]4C[C@@H](N5CC5)[C@H](C(C)=O)[C@@]4(C)CC[C@@H]32)C1	79%
S=P(N1CCCCCC1)(N1CC1)N1CC1	105%
COc1ccc2nc(NC(=O)COc3cc(/C=C\c4cc(OC)c(OC)c(OC)c4)ccc3OC)sc2c1	-5.6% (active)
CCOc1cc(C=C(C#N)C#N)cc(Br)c1O	119%
Cc1cc(N(CCCl)CCCl)ccc1/C=N\NC(=O)c1cccnc1	-30.4% (active) and -38.6% (active)
N#Cc1nc(-c2ccccc2)oc1N1CCC(S(=O)(=O)F)CC1	110%
CCCCN(CCCC)CC(O)c1ccccc1 (stereo unspecified)	116%
NC(N)=NC(N)=Nc1ccc(Cl)cc1	111%
Oc1c(Cl)cc(Cl)c2ccccc12.[Cu+2]	101%
C/C(=N/OC(=O)N(C)C)c1cc(Cl)ccc1Cl	102%
OCc1ccc2c(c1)OCO2	97.6%
O=[N+]([O-])c1ccc(N(CCO)CCO)c2c1no[n+]2[O-]	2.96% (active)
CCC1CN1CCCCN1CC1CC (stereo unspecified)	101%
Cc1ccc(N2CCN(CCC#N)CC2)cc1	105%
CC(C)=CCC/C(C)=C/C=N\N=C(/N)N[N+](=O)[O-]	103%
c1cnc2[nH]cc(-c3csc(-c4cn(CCCCN5CCCCC5)c5ccccc45)n3)c2c1	98.6%
S=P(SP(=S)(c1ccccc1)c1ccccc1)(c1ccccc1)c1ccccc1	101%
COC1[C@@H]2C[C@H]3C(C)(C)O[C@@](C/C=C(/C)C(=O)O)(C2=O)[C@]32Oc3c(CC=C(C)C)c4c(c(O)c3C(=O)[C@H]12)C=CC(C)(C)O4 (stereo partly specified)	-65.2% (active)
CC(=O)O[C@H]1CC[C@]2(C)[C@H]3CC[C@]4(C)[C@@H](OC(C)=O)CC[C@H]4[C@@H]3[C@@H](C)[C@]2(O)C1	104%
Cc1cc(N)ccc1N	86.4%
O=[N+]([O-])/C=C\c1ccc(Cl)c(Cl)c1	12.4%
COc1ccc(N)cc1N	101%
O=[N+]([O-])c1ccc(OCc2ccc(S(=O)(=O)F)c(Cl)c2)c(Cl)c1	121%
CC[S][Hg][Cl]	116%
CCCCCCCCCCCCCCCCCC1OCC(COC(=O)O[C@@H](C(=O)O[C@H]2C[C@@]3(O)[C@@H](OC(=O)c4ccccc4)[C@@H]4[C@]5(OC(C)=O)CO[C@@H]5C[C@H](O)[C@@]4(C)C(=O)[C@H](OC(C)=O)C(=C2C)C3(C)C)[C@@H](NC(=O)c2ccccc2)c2ccccc2)O1 (stereo partly specified)	3.29% (active)

SMILES	growth
CCCCCCCCCCCCCCCC[n+]1ccccc1	-33.2% (active) and -13.9% (active)
C=C=[CH][Sn]([c]1ccccc1)([c]1ccccc1)[c]1ccccc1	-66.5% (active)
CC[C@H](C)[C@H](NC(=O)NC(C)(C)C)C(=O)N(C)[C@H](C[C@@H](OC(C)=O)c1nc(C(=O)N[C@@H](Cc2ccccc2)C[C@H](C)C(=O)OC)cs1)C(C)C	15.4%
CC(C)CCC1(CCO)C(=O)NC(=S)NC1=O	108%
O=C(N/N=C\c1ccc(N(CCCl)CCCl)cc1)c1cccc([N+](=O)[O-])c1	68.1%
O=C(O)C1(Br)CC12c1ccccc1-c1ccccc12 (stereo unspecified)	98.7%
CC[C@H](C)[C@H](NC(=O)c1cccn1C)C(=O)N(C)[C@H](C[C@@H](OC(C)=O)c1nc(C(=O)N[C@@H](Cc2ccccc2)C[C@H](C)C(=O)OC)cs1)C(C)C	25.9%
O=C(Nc1ccc(S(=O)(=O)F)cc1)Oc1ccccc1	97.6%
O=C(CCCc1ccc(N(CCCl)CCCl)cc1)OCc1ccccc1	87%
COc1ccc(OC)c(/C=C(/C)[N+](=O)[O-])c1	-40.8% (active)
C/C=C(\C)C(=O)O[C@@H]1C(O)[C@H]2OC(COC(=O)CCC(=O)CCCCCC[C@H](CCCCC)O[C@@H]3OC(C)[C@H](OC(C)=O)C(O)[C@H]3O2)[C@H]1OC(=O)/C=C/c1ccccc1 (stereo partly specified)	-8.84% (active)
S=P(Nc1ccccc1)(Nc1ccccc1)c1ccccc1	127%
C[C@]12CCc3sc(Nc4ccc(O)cc4)nc3C1=CC[C@@H]1[C@@H]2CC[C@]2(C)C(=O)CC[C@@H]12	-36.9% (active)
C[C@]12CC[C@H](OC3OC(O)C(O)C(O)C3O)C=C1CCC1C2CC[C@]2(C)[C@@H](c3ccc(=O)oc3)CC[C@]12O (stereo partly specified)	-63.8% (active)
Cc1cccc(N2CCN(C(C)C#N)CC2)c1 (stereo unspecified)	100%
CCn1cnc2c(Nc3cccc(Cl)c3)nc(N[C@@H]3CCCC[C@@H]3N)nc21	-22% (active)
CC1=C2C(=C[C@@](C)(COC(=O)c3ccc(S(=O)(=O)F)cc3)[C@@H]2OC(=O)c2ccc(S(=O)(=O)F)cc2)C(=O)[C@](C)(O)C12CC2	-76.8% (active)
CC(=O)C1C(=O)N(C)C(=O)N(C)C1=O	104%
O=C1CCC2(O)[C@@H]3Cc4ccc(O)c5c4[C@]2(CCN3Cc2ccoc2)C1O5 (stereo partly specified)	97.3%
CC1=C2C(=C[C@@](C)(COS(C)(=O)=O)[C@@H]2O)C(=O)[C@](C)(O)C12CC2	-54.8% (active)
CCC[CH2][Sn]([CH2]CCC)([CH2]CCC)[O]c1ccc(Cl)cc1Cl	-98.7% (active)
CC12CC[C@H](O)C=C1/C(=N/O)CC1C2CCC2(C)C1CC[C@@H]2O (stereo partly specified)	100%
CO/N=C1\CC[C@]2(C)[C@H]3CC[C@]4(C)C(=O)CC[C@H]4[C@@H]3C[C@@H]3SC(N)=N[C@@]32C1	88.8%
C1CCC([PH+](C2CCCCC2)C2CCCCC2[PH+](C2CCCCC2)C2CCCCC2)CC1.O=C(C1[CH-]CCCC1)C1CCCC[N-]1.[Au] (stereo unspecified)	-40.3% (active)
